Source: the supplement of paper PMC9433436
± gives the standard deviation of the averaged measurements. Whole data set: some 4,100 sequences, median “relative kcat/Km (krel) vs genomic leader AAAGAU” near 1.7, cut for the highest 2% near 6.5. The sample as a whole holds a higher share of the highest values than the screen did.

Target: T1, E. coli RNase P holoenzyme (M1 P RNA + rnpA protein) (UniProt P0A7Y8)
T1 sequence: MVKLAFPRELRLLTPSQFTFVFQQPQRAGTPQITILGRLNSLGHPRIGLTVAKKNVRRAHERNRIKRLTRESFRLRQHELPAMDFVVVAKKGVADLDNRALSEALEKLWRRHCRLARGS
Test: relative kcat/Km (krel) vs genomic leader AAAGAU (relative (reference leader = 1)); higher = faster RNase P cleavage
Experimental: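 HTS-Kin: a pool of ptRNA-Met (21C construct) with all 4096 combinations of 5' leader nucleotides N(-6) to N(-1) was processed in vitro by E. coli RNase P (P RNA + rnpA/C5 protein) under multiple-turnover conditions at 37 C, pH 8, 17.5 mM MgCl2. Residual substrate was Illumina-sequenced at several fractions reacted, and relative kcat/Km (krel) was computed by internal competition kinetics, calibrated to the genomic leader (AAAGAU = 1). The listed hexamer is the varied N(-6)..N(-1) leader (DNA letters), and it sits between a fixed 5' stem-loop flank (GCAUGCACGAAAGUGCGUGCUAUGAA) and the mature tRNA-Met starting GGCUACGUAGCUCAGUUGG. Two technical replicates are averaged.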

[1] = fraction of substrate reacted: ~9-10% (9.79% repeat 1, 9.1% repeat 2)
[2] = fraction of substrate reacted: ~13-16% (15.68% repeat 1, 13.17% repeat 2)
[3] = fraction of substrate reacted: ~26-29% (28.66% repeat 1, 26.4% repeat 2)

Sequence	relative kcat/Km [1]	relative kcat/Km [2]	relative kcat/Km [3]
TTAATA	1.94 ± 0.59	2.09 ± 0.08	2.85 ± 1
CGCATG			1.43 ± 0.34
GTCGTC	3.09 ± 1.7	2.79 ± 0.12	4.02 ± 1.6
CACCAT	4.34 ± 1.2	4.72 ± 0.96	7.01 ± 2.9
GAGCAG		0.164 ± 0.047	1.27 ± 0.062
TACGAA	2.87 ± 0.059	5.68 ± 1	8.44 ± 3.8
GTTACA	1.9 ± 0.82	2.16 ± 0.12	3.09 ± 1.2
ATCATA	3.61 ± 1.8	4.31 ± 0.3	5.9 ± 2.2
TCCAGC	4.58 ± 2.5	4.83 ± 0.15	6.09 ± 2
AACGCA	2.99 ± 1.6	3.18 ± 0.58	4.32 ± 1.4
GCAATT		0.851 ± 0.064	1.21 ± 0.26
CAGCTA	1.51 ± 0.56	1.21 ± 0.27	1.85 ± 0.51
TTATCT	2.77 ± 0.45	3.58 ± 0.95	5.02 ± 2.2
TCCCGT			1.86 ± 0.041
TATACA	1.36 ± 0.29	2.13 ± 0.035	3.02 ± 1.8
TACAGA	4.52 ± 2	5.66 ± 0.35	8.3 ± 3
GTTGTT	0.832 ± 0.53	0.86 ± 0.24	1.07 ± 0.92
GGTAGG			1.74 ± 0.56
CCCTCC	3.55 ± 1.1	3.38 ± 0.94	4.21 ± 1.1
GTCCCT	2.62 ± 0.56	3.61 ± 0.74	5.58 ± 2.5
ACATCG	1.31 ± 1.1		1.61 ± 0.095
CAGGAG	0.78 ± 0.77		0.626 ± 0.52
ACAAAC	1.92 ± 1.6	1.88 ± 1.1	2.42 ± 0.36
TACTTC	4.11 ± 1.8	4.99 ± 1.3	6.85 ± 2.9
TACAAG	1.6 ± 0.23	2.38 ± 0.42	4.49 ± 1.9

Sequence	relative kcat/Km [1]	relative kcat/Km [2]	relative kcat/Km [3]
TACAGG			1.7 ± 0.63
TTGTAC	3.78 ± 0.42	4.71 ± 1.3	7.05 ± 2.9
TGTTAG	2.17 ± 1.1	2.36 ± 0.065	4.6 ± 1.1
TAATTC	2.12 ± 1.6	2.45 ± 0.42	3.22 ± 0.89
ACAACT			1.07 ± 0.15
CTTTTT	2.99 ± 1.5	3.27 ± 0.75	4.46 ± 1.3
AGCCAT	3.54 ± 1.2	3.08 ± 0.86	4.77 ± 2
CCCTTT	2.73 ± 0.52	3.73 ± 1.1	5.02 ± 2
AACTCC	3 ± 2.2	3.3 ± 0.49	4.38 ± 1.3
ATCTGA	3.86 ± 1.9	3.98 ± 0.23	6.19 ± 2.2
CAGCGC	1.95 ± 0.83	1.4 ± 0.14	2.09 ± 0.64
ACCCGT	1.55 ± 1.5	1.9 ± 1.9	1.96 ± 1.4
CACCAG	2.64 ± 2.5	1.93 ± 0.07	3.58 ± 1.1
AATTTT	2.36 ± 0.95	2.45 ± 0.43	3.35 ± 1
TCCTAA	5.1 ± 1.9	6.12 ± 0.94	9.11 ± 3.3
TTCCCT	3.18 ± 0.59	4.37 ± 1.1	6.18 ± 2.6
TAAGCC	2.57 ± 0.66	2.16 ± 0.87	1.67 ± 0.62
GTCAGG	0.667 ± 0.23	1.03 ± 0.2	2.57 ± 1.1
CCCCAT	1.7 ± 1.5	3.312 ± 0.011	4.95 ± 1.3
CTGCGG		0.228 ± 0.042	0.674 ± 0.39
AATTTA	1.65 ± 0.69	1.63 ± 0.14	2.33 ± 0.76
GTCTTC	4.4 ± 1.6	5.61 ± 1.7	8.18 ± 3.4
CTCTGT	0.825 ± 0.31	1.81 ± 1.4	2.05 ± 1.6
CTCCGA	4.78 ± 2	5.35 ± 1.6	8.07 ± 3.3
CTCAAC	3.75 ± 0.14	5.06 ± 1.2	7.63 ± 3.4

Sequence	relative kcat/Km [1]	relative kcat/Km [2]	relative kcat/Km [3]
TGTTAA	4.01 ± 0.87	5.39 ± 1.7	7.94 ± 3.5
CGTCAG	0.776 ± 0.25	1.34 ± 0.28	3.11 ± 0.5
GCGAAA	2.4 ± 0.62	1.36 ± 0.072	2.16 ± 0.076
GTCTCC	4.62 ± 1.7	6.15 ± 0.65	8.17 ± 3.2
CGGACG	1.05 ± 1.1		0.906 ± 0.41
TGCAAA	0.962 ± 0.78	1.86 ± 0.54	2.7 ± 1.3
GACAGA	3.09 ± 0.71	4.59 ± 1.2	6.53 ± 2.4
CATTAC	4.77 ± 1.5	5.16 ± 0.98	7.24 ± 2.8
TTCTAC	5.32 ± 1.5	7.7 ± 1.3	10.6 ± 4.4
TGTTCT	1.986 ± 0.0021	2.58 ± 0.73	4.41 ± 1.8
CGGAGG	0.395 ± 0.29		
GTATTT	3.06 ± 2	3.71 ± 0.4	5.37 ± 1.9
TTCGTG		0.287 ± 0.27	2.01 ± 0.17
GCGAAT	0.964 ± 0.25	1.54 ± 0.49	2.09 ± 0.45
CCTGGT			2.47 ± 0.83
CGCCAA	2.95 ± 0.91	3.15 ± 0.75	5.09 ± 1.8
TTCTGC	4.12 ± 0.25	5.95 ± 2.2	8.28 ± 3.5
TTAACT	1.58 ± 0.78	1.54 ± 0.2	2.03 ± 0.47
TAAGGC	1.46 ± 0.72		2.44 ± 2.2
AAGCAC	2.14 ± 1.2	1.53 ± 0.4	3.12 ± 1.2
CTCTCC	3.04 ± 0.91	4.91 ± 0.6	6.17 ± 2.2
ACTAAC	1.48 ± 0.31	1.42 ± 0.44	2.32 ± 0.65
CACATT	3.5 ± 1.3	4.74 ± 0.66	6.23 ± 2.3
CCACAC	1.98 ± 0.78	2.63 ± 0.9	3.97 ± 1.5
GCCATT	1.91 ± 0.79	2.36 ± 0.9	4.74 ± 1.7

Sequence	relative kcat/Km [1]	relative kcat/Km [2]	relative kcat/Km [3]
TGCTAG	1.97 ± 1.5	1.376 ± 0.0054	2.44 ± 0.12
GTCACA	3.73 ± 1.8	4.78 ± 1.1	7.01 ± 2.5
TTTCTA	2.15 ± 0.72	2.3 ± 0.57	2.89 ± 1.2
GCTAGA	1.329 ± 0.007	1.71 ± 0.21	2.45 ± 0.62
CTCGAT	1.97 ± 0.027	2.48 ± 1.3	4.24 ± 2.1
GCATAA	1.89 ± 0.96	2 ± 0.52	3.04 ± 1.1
GGTTGG			1.05 ± 0.77
GTGAAC	1.89 ± 0.25	2.27 ± 0.31	2.83 ± 0.88
GTCTAA	4.58 ± 0.43	7.55 ± 1.7	10.1 ± 4.8
TGTTAT	3.17 ± 1.4	4.69 ± 0.22	6.81 ± 2.8
ATCTCA	3.67 ± 2	4.25 ± 0.21	6.06 ± 2.4
CTCGCT	1.9 ± 0.4	2.61 ± 0.72	3.67 ± 0.94
TGCTAA	2.19 ± 0.95	2.88 ± 0.23	3.74 ± 1.1
CCTCTG			1.47 ± 0.38
ATCTCC	3.67 ± 0.85	4.83 ± 1.4	6.39 ± 2.9
TGTTTA	2.78 ± 0.84	3.23 ± 0.41	4.92 ± 2
TACACG	2.67 ± 2.1	2.37 ± 0.74	3.55 ± 0.64
AAGAAT	2.06 ± 0.33	1.89 ± 0.36	3.17 ± 1.4
CTCCAC	4.55 ± 1.9	5.88 ± 1.5	7.81 ± 3.1
TCTGTT	1.56 ± 0.75	1.38 ± 1.1	1.89 ± 1.2
TCCATC	3.7 ± 1.8	3.95 ± 0.47	6.33 ± 2.3
GATCAT	2.26 ± 0.96	3.62 ± 0.21	5.17 ± 1.7
GCCTCC	2.78 ± 1.2	3.32 ± 0.14	5.33 ± 1.8
CCTACA	2.23 ± 1.1	1.82 ± 0.36	1.9 ± 0.68
